Pf growth 96h: Primary qHTS for delayed death inhibitors of the malarial parasite plastid, 96 hour incubation | P. falciparum luciferase reporter growth, 96 h | Potency, µM (top dose mostly 28.7 µM), inactives show at the highest dose activity change, negative = inhibition, most hits filed as inhibitors | 6.9% of 320,000 active; further: potency means the concentration at half of the fitted maximal effect; on the % scale 0 is the no-effect control and ±100 the full control effect
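Cell-based qHTS: luciferase-tagged P. falciparum in erythrocytes (2% hematocrit, 0.05% parasitemia final) incubated with compounds for 96 hours, 37 C, 5% CO2; luciferase detection reagent then added and luminescence measured.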
FBPA Giardia inh: qHTS Assay for Inhibitors of Fructose-1,6-bisphosphate Aldolase from Giardia Lamblia; A8B2U2; purified Giardia FBPA; Potency, µM (doses to about 59.6 µM), for inactives: top-dose activity, negative = inhibition, hits mostly inhibitors; 0.71% of 290,000 active; AID 2451, 2010; further: potency means the concentration at half of the fitted maximal effect; on the % scale 0 is the no-effect control and ±100 the full control effect; nearly all actives have a fitted effect of over 55% in size
Target sequence (A8B2U2 whole entry, looked up): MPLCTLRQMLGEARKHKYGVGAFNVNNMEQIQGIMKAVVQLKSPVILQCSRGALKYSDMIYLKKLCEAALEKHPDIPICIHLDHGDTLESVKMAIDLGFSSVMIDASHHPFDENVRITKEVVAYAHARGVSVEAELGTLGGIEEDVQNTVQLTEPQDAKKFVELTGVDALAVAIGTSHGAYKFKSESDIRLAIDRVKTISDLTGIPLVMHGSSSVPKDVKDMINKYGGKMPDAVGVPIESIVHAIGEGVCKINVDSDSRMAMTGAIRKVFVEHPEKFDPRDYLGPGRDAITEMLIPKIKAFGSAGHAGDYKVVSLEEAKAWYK
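40 nM FBPA preincubated 10 min at RT with compound (up to 57.5 uM final), then substrate plus GAPDH/TPI/NAD/arsenate coupling and diaphorase/resazurin added. Fluorescence read after 20 min at RT, 525/598 nm.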
Shiga toxin inh: A qHTS for Small Molecule Inhibitors of Shiga Toxin; AID 2315, 2010; 9.2% of 290,000 active; Vero cells, Shiga toxin protein synthesis inhibition reporter; inhibition, % at 38.7 µM; in the data active means inhibition mostly above about 28%, no sharp cut-off; inactive means mostly below about 43%; further: 0% is about no effect
NS1 inh: qHTS Assay for Inhibitors of Influenza NS1 Protein Function. Potency, µM (titrated, usually from 46.1 µM), without a hit: top-dose activity, positive = more growth. 0.4% of 270,000 active. AID 2326, 2010; calls by dose curve; further: potency means the concentration at half of the fitted maximal effect; actives are rising curves; nearly all actives have a fitted effect of over 50% in size
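OD600 was taken as the measure of yeast growth restored by compound in an NS1-expressing S. cerevisiae strain. Cells had been washed out of glucose medium and diluted 1:100 into galactose -URA medium, pH 6.0.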
Cycloheximide cs: Cycloheximide Counterscreen for Small Molecule Inhibitors of Shiga Toxin. cell reporter, cycloheximide protein synthesis inhibition counterscreen. max response, %. 12% of 300,000 active. AID 2314, 2010; in the data active means max response mostly above about 13%, no sharp cut-off; inactive means mostly below about 14%; further: read at 38.3 µM for the half of the compounds with a filed dose; 0% is about no effect
Pf growth 48h: Primary qHTS for delayed death inhibitors of the malarial parasite plastid, 48 hour incubation; P. falciparum luciferase growth in erythrocytes, 48 h; Potency, µM (titrated, usually from 28.7 µM), without a hit: at the highest dose activity change, negative = inhibition, hits mostly inhibitors; 5.9% of 310,000 active; further: potency means the concentration at half of the fitted maximal effect; on the % scale 0 is the no-effect control and ±100 the full control effect
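In quantitative HTS format, infected erythrocytes bearing luciferase-reporter parasites were treated for a single generation at 37 C. Luminescence after adding detection reagent served as the growth measure.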
* hit, by the source's call; i = inactive; ? = inconclusive; . = not tested or not shown. Only some compounds are listed: those with a hit (about 21% of all), similar ones and a draw of the others. Unless noted, the call rests on the fitted dose curve; in most records, active means well fitted curve in the direction sought with a large enough effect; inconclusive means small, poorly fitted or top-dose-only effect, or another doubt; inactive means no such curve, though single readings can be large; an effect the other way counts as inactive or inconclusive.

SMILES	Pf growth 96h	FBPA Giardia inh	Shiga toxin inh	NS1 inh	Cycloheximide cs	Pf growth 48h
CCCNC(=O)COc1coc(CN2CCN(c3ccccc3)CC2)cc1=O	?	.	-7	-1%	1	11%
CCOC(=O)c1cc(CC)sc1NC(=O)CC1Sc2ccc(C(F)(F)F)cc2NC1=O (stereo not drawn)	1%	1%	14	19%	-2	-9%
COc1ccccc1CNC(=O)CCNS(=O)(=O)c1cc(Br)cnc1N	25%	.	-2	3%	-3	-9%
COc1ccc(Cn2c(-c3ccccc3)nc3c(c(=O)c4ccccc4n3C)c2=O)cc1	12µM*	2%	-3	9%	-3	-15%
COc1ccccc1N(CC(=O)N1CCC(C(N)=O)CC1)S(=O)(=O)c1ccccc1	6%	-2%	-2	6%	-6	13%
O=C(O)[C@H](Cc1cc(I)c(O)c(I)c1)C1CCCCC1	.	.	.	-31%	.	.
CC(OC(=O)/C=C/c1ccc2ccccc2n1)C(=O)Nc1ccc(S(N)(=O)=O)cc1 (stereo not drawn)	2%	.	.	.	.	10%
CC(=O)N(C)c1ccc(NC(=O)Nc2ccccc2C)cc1	22%	0%	82*	.	39*	268%
Cn1c(=O)cc(NCCc2ccccc2)[nH]c1=O	10%	-2%	-10	10%	-1	12%
CCOc1ccccc1CNC(=O)c1cc2oc3ccccc3c2n1CC	1.2µM*	-3%	-16	10%	13	.
COC(CNC(=O)c1ccc2nc(-c3cccs3)c(-c3cccs3)nc2c1)OC	?	-7%	-9	-7%	-4	2%
COc1ccc2c(c1)C(C1=C(O)CC(C)(C)CC1=O)C1=C(CC(C)(C)CC1=O)O2 (stereo not drawn)	-25%	0%	-8	-5%	-3	.
Cc1ccc(C(=O)N2CCN(C)CC2)cc1S(=O)(=O)N1CCCCCC1	2.3µM*	.	-21	8%	6	-28%
COC(=O)c1cccc(Nc2c3c(nc4ccccc24)CCC3)c1	-5%	-5%	1	-7%	-2	12µM*
COc1ccc(NC(=O)CN2CCCCC2)cc1	13%	-11%	66	0%	34*	30%
Cc1cccc(NC(=O)C2CCN(C(=O)[C@@H]3Cc4ccccc4CN3)CC2)c1	17%	-13%	16	6%	24	13%
Cc1ccccc1OCCC(=O)Nc1ccc(S(=O)(=O)N(C)C2CCN(C)CC2)cc1	3.7µM*	.	.	.	.	2.9µM*
CC(C)c1nc2c(c(=O)c3ccccc3n2C)c(=O)n1CCc1ccccc1	4.7µM*	-2%	-10	1%	-2	?
COc1cc(Cl)ccc1OCc1cc(C(=O)N(C)Cc2cccc3cnccc23)no1	8%	.	70*	-67%	61*	?
CC(C)NCC(O)COc1cccc2[nH]ccc12 (stereo not drawn)	0.85µM*	-22%	26	?	-3	-3%
NS(=O)(=O)c1cccc(NC(=O)COC(=O)COc2ccc3ccccc3c2)c1	126%	3%	-5	.	-2	40%
O=C1/C(=C/c2ccc(O)cc2)SC(=S)N1CC1CCCO1 (stereo not drawn)	?	3%	40*	-4%	36*	-27%
Cc1ccc(-n2c(SCc3ccc(C#N)cc3)nnc2-c2ccccn2)cc1	10µM*	2%	31	-55%	-3	?
Cn1c(=S)[nH]c2c(c1=O)C(C)(C)Cc1ccccc1-2	3.3µM*	?	-14	.	-7	48%
COc1cccc(N2CCN(C(=O)CCc3nnc4ccc(N5CCCC5)nn34)CC2)c1	?	0%	-5	23%	-2	?
O=C(CSc1nnc(CNc2ccc(F)cc2)n1CC1CCCO1)N1CCOCC1 (stereo not drawn)	1%	-2%	-2	-3%	-1	6%
Cn1cc(/C=C2/SC(=O)N(c3ccccc3)C2=O)c2ccccc21	154%	2%	43	15%	25*	53%
COc1ccc(Cc2nnc(SCC(=O)N3CCCC(C)C3)o2)cc1 (stereo not drawn)	?	5%	17	2%	5	7.4µM*

High-throughput results from PubChem BioAssay.
